Experimental data reported in the supplement of paper PMC11732987, “Enantioselective OTUD7B fragment discovery through chemoproteomics screening and high-throughput optimisation” (Communications Chemistry, 2025).

How the values were obtained:
Test in all cases: log2 ratio of Biotin-Ahx-Ub-VS probe labelling (fragment/DMSO); higher = less target engagement (more negative = stronger competition), active = hit call of the paper (q ≤ 0.05, log2 ratio ≤ -1)
Conditions in all cases: compound concentration: 200 uM; treatment time: 3 h
USP34 = USP34 (UniProt Q70CQ2)
Chain of USP34 (Q70CQ2 whole entry, the tested form may be a part): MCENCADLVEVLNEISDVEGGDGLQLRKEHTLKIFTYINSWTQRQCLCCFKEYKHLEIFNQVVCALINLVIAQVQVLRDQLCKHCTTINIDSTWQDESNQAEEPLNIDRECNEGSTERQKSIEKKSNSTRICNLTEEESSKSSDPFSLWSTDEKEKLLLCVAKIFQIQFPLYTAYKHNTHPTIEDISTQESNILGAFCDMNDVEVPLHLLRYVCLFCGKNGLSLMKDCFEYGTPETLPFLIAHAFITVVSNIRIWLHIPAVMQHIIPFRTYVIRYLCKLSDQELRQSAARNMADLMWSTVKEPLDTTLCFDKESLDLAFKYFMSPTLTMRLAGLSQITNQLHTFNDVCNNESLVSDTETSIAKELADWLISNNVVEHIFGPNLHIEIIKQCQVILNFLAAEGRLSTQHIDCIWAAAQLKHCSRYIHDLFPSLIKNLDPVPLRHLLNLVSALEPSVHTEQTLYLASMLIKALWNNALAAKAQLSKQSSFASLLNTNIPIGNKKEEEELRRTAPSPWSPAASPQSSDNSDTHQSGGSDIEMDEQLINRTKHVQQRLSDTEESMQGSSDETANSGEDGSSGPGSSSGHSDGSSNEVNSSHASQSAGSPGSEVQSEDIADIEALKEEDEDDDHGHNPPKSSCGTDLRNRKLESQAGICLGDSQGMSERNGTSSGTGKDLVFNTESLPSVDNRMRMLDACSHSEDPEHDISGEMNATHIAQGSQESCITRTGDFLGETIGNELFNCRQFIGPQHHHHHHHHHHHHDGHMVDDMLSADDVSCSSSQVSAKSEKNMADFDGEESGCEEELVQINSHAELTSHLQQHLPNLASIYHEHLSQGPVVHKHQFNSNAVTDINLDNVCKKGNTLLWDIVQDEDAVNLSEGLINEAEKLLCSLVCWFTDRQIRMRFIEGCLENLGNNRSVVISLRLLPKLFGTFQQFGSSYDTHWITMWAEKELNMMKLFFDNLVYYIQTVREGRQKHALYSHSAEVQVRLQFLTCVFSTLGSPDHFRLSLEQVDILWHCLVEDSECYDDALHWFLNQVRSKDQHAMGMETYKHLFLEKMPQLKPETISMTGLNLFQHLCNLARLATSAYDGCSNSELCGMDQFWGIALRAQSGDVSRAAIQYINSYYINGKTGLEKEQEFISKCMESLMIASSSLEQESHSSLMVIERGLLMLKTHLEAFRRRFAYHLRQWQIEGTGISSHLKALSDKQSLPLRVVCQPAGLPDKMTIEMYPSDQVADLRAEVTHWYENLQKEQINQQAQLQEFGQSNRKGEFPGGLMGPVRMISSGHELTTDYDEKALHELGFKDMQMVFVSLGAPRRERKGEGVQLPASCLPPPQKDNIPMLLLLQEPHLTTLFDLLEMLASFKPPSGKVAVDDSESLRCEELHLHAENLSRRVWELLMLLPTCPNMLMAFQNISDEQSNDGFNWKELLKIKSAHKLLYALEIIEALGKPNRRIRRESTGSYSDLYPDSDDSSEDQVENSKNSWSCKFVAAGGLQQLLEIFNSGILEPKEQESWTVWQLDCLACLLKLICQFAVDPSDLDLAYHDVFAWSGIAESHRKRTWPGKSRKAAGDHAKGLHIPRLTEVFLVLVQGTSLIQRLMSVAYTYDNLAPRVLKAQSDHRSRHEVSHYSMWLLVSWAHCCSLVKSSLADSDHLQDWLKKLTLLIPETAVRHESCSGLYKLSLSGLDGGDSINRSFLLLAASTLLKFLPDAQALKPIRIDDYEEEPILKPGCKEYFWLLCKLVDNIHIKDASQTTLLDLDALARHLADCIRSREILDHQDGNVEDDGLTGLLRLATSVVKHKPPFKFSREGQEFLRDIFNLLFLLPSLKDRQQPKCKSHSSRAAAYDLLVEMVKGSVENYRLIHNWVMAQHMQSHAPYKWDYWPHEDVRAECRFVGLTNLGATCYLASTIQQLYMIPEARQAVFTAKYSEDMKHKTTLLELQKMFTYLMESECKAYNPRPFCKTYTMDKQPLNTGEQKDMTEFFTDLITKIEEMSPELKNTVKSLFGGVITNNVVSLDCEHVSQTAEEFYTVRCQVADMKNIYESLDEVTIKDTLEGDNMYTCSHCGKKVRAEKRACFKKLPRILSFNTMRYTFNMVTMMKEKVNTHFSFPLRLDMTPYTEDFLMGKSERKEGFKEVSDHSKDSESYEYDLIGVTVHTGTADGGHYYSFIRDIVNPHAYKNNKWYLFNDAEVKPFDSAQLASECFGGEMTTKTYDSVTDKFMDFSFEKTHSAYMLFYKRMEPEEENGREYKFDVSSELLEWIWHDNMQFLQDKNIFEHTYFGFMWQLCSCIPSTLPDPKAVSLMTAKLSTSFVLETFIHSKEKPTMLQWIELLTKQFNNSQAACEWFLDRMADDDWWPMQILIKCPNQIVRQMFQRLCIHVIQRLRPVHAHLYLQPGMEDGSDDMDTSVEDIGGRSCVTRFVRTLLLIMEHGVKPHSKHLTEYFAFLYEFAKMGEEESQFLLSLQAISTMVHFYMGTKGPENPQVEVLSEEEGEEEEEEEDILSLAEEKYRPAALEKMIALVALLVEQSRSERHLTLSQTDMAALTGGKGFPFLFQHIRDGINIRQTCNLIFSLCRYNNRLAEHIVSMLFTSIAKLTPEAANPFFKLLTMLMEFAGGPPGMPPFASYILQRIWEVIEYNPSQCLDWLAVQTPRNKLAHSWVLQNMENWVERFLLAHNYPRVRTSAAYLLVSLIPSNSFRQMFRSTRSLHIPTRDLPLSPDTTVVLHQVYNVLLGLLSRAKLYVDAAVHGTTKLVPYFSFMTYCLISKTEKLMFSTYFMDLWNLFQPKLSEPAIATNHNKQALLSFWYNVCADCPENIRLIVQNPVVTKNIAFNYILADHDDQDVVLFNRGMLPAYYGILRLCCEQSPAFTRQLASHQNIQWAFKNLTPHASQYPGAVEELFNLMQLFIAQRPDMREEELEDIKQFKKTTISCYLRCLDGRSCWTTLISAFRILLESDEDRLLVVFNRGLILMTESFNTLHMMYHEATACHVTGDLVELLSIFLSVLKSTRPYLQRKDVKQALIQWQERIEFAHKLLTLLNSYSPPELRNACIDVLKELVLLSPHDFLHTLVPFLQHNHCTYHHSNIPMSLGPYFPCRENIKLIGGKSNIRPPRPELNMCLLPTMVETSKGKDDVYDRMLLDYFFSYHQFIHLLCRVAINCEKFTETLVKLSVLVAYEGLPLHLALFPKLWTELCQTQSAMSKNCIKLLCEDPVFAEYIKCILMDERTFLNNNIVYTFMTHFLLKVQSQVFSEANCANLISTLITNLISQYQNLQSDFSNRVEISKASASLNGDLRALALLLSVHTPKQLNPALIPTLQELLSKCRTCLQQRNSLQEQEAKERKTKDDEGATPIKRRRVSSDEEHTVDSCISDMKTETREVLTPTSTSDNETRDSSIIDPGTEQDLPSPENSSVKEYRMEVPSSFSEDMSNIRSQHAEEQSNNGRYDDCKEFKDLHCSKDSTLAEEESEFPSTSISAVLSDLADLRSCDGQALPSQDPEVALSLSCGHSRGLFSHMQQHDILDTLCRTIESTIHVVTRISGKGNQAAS
Method in brief: (§1)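 HEK293T lysate (495 µg per sample, in Tris/CHAPS/IGEPAL buffer with protease inhibitors) was treated in triplicate with fragment at 200 µM or with DMSO for 3 h. It was then treated with Biotin-Ahx-Ub-VS (0.5 µM final) for 1 h. Labelled DUBs were NeutrAvidin-enriched, digested with LysC and trypsin, and run by diaPASEF LC-MS/MS. Spectronaut label-free quantities were global-median-normalised. Values are average log2 ratios fragment/DMSO by unpaired t-test, using proteins with ≥2 unique peptides.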

USP36 = target: T1, USP36 (UniProt Q9P275)
T1 sequence (whole entry): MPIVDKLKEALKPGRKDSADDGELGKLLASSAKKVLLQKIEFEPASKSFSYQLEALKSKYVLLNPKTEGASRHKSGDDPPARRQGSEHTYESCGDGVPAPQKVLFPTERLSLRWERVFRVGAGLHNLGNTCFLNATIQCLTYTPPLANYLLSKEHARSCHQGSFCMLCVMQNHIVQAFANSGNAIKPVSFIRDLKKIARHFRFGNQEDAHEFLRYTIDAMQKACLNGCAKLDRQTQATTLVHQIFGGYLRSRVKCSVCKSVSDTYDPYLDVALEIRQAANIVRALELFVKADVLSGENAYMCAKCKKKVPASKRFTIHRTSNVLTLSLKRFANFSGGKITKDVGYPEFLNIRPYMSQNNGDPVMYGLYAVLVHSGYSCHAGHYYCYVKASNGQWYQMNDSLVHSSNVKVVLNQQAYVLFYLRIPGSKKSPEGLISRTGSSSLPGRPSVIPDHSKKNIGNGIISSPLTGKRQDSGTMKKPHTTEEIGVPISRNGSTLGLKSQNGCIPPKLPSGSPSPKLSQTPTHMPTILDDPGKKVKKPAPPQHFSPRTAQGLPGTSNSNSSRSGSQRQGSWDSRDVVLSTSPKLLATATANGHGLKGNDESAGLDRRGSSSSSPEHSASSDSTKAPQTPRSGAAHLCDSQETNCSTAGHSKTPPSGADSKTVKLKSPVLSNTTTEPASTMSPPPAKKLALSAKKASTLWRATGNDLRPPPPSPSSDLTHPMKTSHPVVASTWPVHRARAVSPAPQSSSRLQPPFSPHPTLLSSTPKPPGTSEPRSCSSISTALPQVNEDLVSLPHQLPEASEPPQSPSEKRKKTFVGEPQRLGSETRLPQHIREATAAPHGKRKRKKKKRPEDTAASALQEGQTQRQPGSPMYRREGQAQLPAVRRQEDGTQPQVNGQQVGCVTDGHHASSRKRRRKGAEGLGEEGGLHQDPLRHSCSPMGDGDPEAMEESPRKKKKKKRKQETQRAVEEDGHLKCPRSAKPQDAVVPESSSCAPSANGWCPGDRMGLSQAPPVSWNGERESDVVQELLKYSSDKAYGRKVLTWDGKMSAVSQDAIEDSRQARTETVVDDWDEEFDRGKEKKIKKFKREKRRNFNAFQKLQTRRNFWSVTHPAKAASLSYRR
Method in brief: as §1

USP38 = target: T2, USP38 (UniProt Q8NB14)
T2 sequence (whole entry): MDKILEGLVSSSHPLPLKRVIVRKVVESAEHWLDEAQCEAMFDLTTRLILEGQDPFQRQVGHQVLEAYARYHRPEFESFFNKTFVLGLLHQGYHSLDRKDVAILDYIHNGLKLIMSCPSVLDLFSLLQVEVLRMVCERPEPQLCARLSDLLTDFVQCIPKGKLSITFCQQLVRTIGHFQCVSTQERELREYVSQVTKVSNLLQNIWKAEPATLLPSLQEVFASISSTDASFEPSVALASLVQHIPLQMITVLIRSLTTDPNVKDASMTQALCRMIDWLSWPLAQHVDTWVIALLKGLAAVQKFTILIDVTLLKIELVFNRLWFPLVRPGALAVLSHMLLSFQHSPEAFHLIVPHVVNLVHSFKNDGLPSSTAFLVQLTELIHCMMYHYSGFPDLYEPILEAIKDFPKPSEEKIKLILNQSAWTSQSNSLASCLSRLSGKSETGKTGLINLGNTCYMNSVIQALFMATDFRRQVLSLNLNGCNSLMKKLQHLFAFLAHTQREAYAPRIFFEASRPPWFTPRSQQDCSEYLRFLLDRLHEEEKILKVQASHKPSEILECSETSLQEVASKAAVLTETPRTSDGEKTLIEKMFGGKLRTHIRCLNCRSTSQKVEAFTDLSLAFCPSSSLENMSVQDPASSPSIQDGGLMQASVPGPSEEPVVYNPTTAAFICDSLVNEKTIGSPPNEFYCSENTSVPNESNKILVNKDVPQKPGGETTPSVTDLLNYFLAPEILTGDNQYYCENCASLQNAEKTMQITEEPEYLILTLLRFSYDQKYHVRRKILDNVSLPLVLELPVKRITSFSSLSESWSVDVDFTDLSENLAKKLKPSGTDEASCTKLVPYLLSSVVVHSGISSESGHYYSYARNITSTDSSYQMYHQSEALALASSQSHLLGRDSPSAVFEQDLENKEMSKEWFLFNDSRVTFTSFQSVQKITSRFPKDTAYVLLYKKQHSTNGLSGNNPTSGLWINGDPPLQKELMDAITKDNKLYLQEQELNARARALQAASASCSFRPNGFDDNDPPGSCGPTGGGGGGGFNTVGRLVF
Method in brief: as §1

USP39 = target: T3, USP39 (UniProt Q53GS9)
T3 sequence (whole entry): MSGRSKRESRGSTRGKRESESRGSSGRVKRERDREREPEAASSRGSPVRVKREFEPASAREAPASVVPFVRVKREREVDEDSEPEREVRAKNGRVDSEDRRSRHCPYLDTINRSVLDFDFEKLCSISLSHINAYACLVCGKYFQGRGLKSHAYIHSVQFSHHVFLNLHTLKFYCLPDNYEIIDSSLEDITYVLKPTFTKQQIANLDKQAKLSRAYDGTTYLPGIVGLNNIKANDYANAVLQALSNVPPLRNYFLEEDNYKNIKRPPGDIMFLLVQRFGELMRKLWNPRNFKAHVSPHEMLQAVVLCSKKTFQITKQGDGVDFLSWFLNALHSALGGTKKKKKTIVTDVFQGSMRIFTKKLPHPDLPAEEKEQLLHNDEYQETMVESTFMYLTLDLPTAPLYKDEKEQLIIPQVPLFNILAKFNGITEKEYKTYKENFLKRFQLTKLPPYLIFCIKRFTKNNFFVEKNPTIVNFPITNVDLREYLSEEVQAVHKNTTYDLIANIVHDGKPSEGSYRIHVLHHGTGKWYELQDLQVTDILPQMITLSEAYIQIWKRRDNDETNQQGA
Method in brief: as §1

USP4 = target: T4, USP4 (UniProt Q13107)
T4 sequence (whole entry): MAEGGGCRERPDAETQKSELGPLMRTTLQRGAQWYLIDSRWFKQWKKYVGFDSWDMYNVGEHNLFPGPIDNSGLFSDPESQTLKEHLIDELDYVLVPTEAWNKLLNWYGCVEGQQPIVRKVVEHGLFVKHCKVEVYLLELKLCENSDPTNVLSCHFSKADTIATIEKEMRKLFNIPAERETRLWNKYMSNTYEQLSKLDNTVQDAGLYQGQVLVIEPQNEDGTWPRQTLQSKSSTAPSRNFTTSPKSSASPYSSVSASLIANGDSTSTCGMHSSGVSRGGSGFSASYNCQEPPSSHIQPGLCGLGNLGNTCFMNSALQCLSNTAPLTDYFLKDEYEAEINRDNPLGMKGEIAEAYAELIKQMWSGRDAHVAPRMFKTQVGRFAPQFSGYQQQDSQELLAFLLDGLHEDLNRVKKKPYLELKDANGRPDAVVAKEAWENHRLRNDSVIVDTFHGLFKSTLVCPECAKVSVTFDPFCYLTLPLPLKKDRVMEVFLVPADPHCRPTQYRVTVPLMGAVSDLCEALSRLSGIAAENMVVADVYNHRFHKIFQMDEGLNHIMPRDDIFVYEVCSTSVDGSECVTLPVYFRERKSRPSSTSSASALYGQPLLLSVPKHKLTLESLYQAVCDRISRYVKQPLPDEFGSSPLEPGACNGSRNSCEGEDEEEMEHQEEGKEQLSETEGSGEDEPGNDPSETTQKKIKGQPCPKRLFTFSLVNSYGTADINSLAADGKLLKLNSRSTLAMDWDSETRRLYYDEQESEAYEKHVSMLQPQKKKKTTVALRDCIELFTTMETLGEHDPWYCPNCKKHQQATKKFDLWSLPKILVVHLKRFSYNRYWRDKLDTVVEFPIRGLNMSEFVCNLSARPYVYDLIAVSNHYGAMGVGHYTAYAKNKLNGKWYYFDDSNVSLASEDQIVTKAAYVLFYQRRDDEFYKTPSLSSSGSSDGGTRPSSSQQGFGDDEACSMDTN
Method in brief: as §1

Measured: log2 ratio of Biotin-Ahx-Ub-VS probe labelling

Cc1nc(CNC(=O)CCl)c2ccccn12.Cl
inactive: USP34 -0.0794 | USP36 -0.09 | USP38 -0.0607 | USP39 0.302 | USP4 -0.0724
